Assay [1] is described as follows: P-glycoprotein substrates identified in KB-8-5-11 adenocarcinoma cell line, qHTS therapeutic library screen (AID 1346987). Note: nearly all actives have a fitted effect of over 65% in size. An outline of the steps:
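KB-8-5-11: colchicine-selected sub-line of KB-3-1 over-expressing P-gp; assay medium lacked colchicine. 72 h drug exposure at 37 degree C, CellTiter-Glo.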
In general terms: qHTS replaces the single test concentration by a dilution series.

Assay [2] in a line: NS1 protein of Zika virus - qHTS assay to identify small molecule inhibitors in human HEK 293 cells (AID 1347053). Note: series mostly up to about 46 µM; nearly all actives have a fitted effect of over 55% in size. An outline of the steps:
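Inhibition of NS1 expression was scored in HEK 293 cells given compound 1 h ahead of MR766 virus (MOI = 0.5). Following 24 h at 37 C, two anti-NS1 antibodies generated a TR-FRET signal, scaled between uninfected and infected controls.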

Assay [3] is described as follows: qHTS of pediatric cancer cell lines to identify multiple opportunities for drug repurposing: Primary screen for SJ-GBM2 cells (AID 1347091). An outline of the steps:
(§1)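 Eight- or eleven-point concentration series, 48 h treatment at 37 degrees C in growth media; readout CellTiter-Glo luminescence. Potency and efficacy were taken from the concentration-response curves.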

Assay [4] can be described thus: qHTS of pediatric cancer cell lines to identify multiple opportunities for drug repurposing: Primary screen for A673 cells (AID 1347092). Note: nearly all actives have a fitted effect of over 45% in size. An outline of the steps:
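A673 cells (500-1,000 cells/well) were treated 48 hours at 37 degrees C with compounds at 11-point (0.78 nM to 46 µM) or 8-point (0.59 nM to 46 µM) dilutions. Viability read by CellTiter-Glo luminescence; concentration-response curves fitted.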

Assay [5] in a line: qHTS of pediatric cancer cell lines to identify multiple opportunities for drug repurposing: Primary screen for SK-N-MC cells (AID 1347093). Note: series mostly up to about 46 µM. Put shortly: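 Metabolically active cells were quantified by ATP-dependent luminescence (CellTiter-Glo, 15 min at room temperature) following 48 h treatment. Cells had been plated at 500-1,000 per well and settled for 5 h beforehand.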
A short description of assay [6]: qHTS of pediatric cancer cell lines to identify multiple opportunities for drug repurposing: Primary screen for BT-37 cells (AID 1347094). Note: series mostly up to about 57 µM. An outline of the steps:
(§2)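 Quantitative HTS format: each compound titrated (MIPE 11 points from 0.78 nM, NPC 8 points from 0.59 nM) onto cells plated 5 hours earlier. After 48 h at 37 degrees C, CellTiter-Glo luminescence was recorded.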

Assay [7] is described as follows: qHTS of pediatric cancer cell lines to identify multiple opportunities for drug repurposing: Primary screen for NB-EBc1 cells (AID 1347095). Put shortly:
as §2

Assay [8] in a line: qHTS of pediatric cancer cell lines to identify multiple opportunities for drug repurposing: Primary screen for U-2 OS cells (AID 1347096). Note: nearly all actives have a fitted effect of over 50% in size. An outline of the steps: (§3)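 Cells (500-1,000/well) in growth media were settled 5 h at 37 degrees C, then given compounds for 48 h. Viability was read as CellTiter-Glo luminescence. Primary runs used MIPE at 11 points (0.78 nM-46 µM) and NPC at 8 points (0.59 nM-46 µM); follow-ups used 11 points.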

Assay [9] is described as follows: qHTS of pediatric cancer cell lines to identify multiple opportunities for drug repurposing: Primary screen for Saos-2 cells (AID 1347097). Note: nearly all actives have a fitted effect of over 40% in size. An outline of the steps: as §2
Assay [10] is described as follows: qHTS of pediatric cancer cell lines to identify multiple opportunities for drug repurposing: Primary screen for SK-N-SH cells (AID 1347098). Note: nearly all actives have a fitted effect of over 65% in size. Note: potency is the fitted concentration of half-maximal effect. An outline of the steps:
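Cells (500-1,000/well) rested 5 h, then received compounds for 48 h; metabolically active cells were measured by CellTiter-Glo luminescence. Final concentrations spanned up to 46 µM (MIPE, 11-point) or 0.59 nM-46 µM (NPC, 8-point) in primary screens, 11-point in follow-ups.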

A short description of assay [11]: qHTS of pediatric cancer cell lines to identify multiple opportunities for drug repurposing: Primary screen for NB1643 cells (AID 1347099). Note: nearly all actives have a fitted effect of over 50% in size. An outline of the steps:
as §2

Assay [12] in a line: qHTS of pediatric cancer cell lines to identify multiple opportunities for drug repurposing: Primary screen for LAN-5 cells (AID 1347100). Put shortly: as §3
Assay [13] can be described thus: qHTS of pediatric cancer cell lines to identify multiple opportunities for drug repurposing: Primary screen for DAOY cells (AID 1347090). Note: series mostly up to about 46 µM; nearly all actives have a fitted effect of over 55% in size. Put shortly:
as §1

For assay [14], the target named is Tyrosine-protein phosphatase non-receptor type substrate 1 (Homo sapiens) + Leukocyte surface antigen CD47 (Homo sapiens) (UniProt P78324+Q08722). Kind of assay: CD47-SIRPalpha protein protein interaction - LANCE assay qHTS validation (AID 1347057; active = well fitted curve in the direction sought with a large enough effect in the signal ratio, with a control signal flat, not every such curve was filed as active; the % refers to the signal ratio; note: series mostly up to about 38 µM). Put shortly: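 First, His-tagged CD47 and Eu-labelled anti-His antibody met the compound for 30 min; next, site-specifically biotinylated SIRPalpha was added for 30 min; finally streptavidin-APC was added before reading the TR-FRET ratio.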
In general terms: TR-FRET usually uses a lanthanide donor and a delayed reading to cut background.

The target of assay [15] is Parathyroid hormone/parathyroid hormone-related peptide receptor (Homo sapiens) (UniProt Q03431). Put plainly: qHTS for PTHR1 Agonists: Optimization Screen against the NCGC LOPAC library (AID 1347079).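 Note: GloSensor cAMP luminescence in HEK-293 GP2 cells expressing human PTHR1 with IBMX.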 Put shortly:
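Compounds were tested across a qHTS titration. PTHR1-expressing GP2 cells report cAMP rises via GloSensor luminescence after 1 hr compound exposure at 37C with IBMX present.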

Values without a mark were called inactive. Records with an inconclusive call do not appear. Active and inactive are the calls of the source. Unless noted, calls come from the whole dose curve; as a rule, active = well fitted curve in the direction sought with a large enough effect; inconclusive = small, poorly fitted or top-dose-only effect, or another doubt; inactive = no such curve, though single readings can be large; an effect the other way counts as inactive or inconclusive.

Sequence of Tyrosine-protein phosphatase non-receptor type substrate 1 (Homo sapiens) + Leukocyte surface antigen CD47 (Homo sapiens) (P78324 whole entry, looked up): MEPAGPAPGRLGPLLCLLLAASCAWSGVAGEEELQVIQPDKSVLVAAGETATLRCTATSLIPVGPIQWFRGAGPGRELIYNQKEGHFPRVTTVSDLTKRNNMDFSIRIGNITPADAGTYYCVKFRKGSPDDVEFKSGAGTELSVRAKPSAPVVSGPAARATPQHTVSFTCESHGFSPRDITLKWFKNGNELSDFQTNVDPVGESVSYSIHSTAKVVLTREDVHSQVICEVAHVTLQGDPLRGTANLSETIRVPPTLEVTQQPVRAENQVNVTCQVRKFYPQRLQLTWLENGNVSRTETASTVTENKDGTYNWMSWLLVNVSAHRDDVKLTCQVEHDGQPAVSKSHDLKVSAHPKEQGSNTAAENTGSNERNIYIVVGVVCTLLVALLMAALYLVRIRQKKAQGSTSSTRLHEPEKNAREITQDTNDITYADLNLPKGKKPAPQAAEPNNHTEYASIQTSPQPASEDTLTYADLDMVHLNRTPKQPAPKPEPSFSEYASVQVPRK
Sequence of Tyrosine-protein phosphatase non-receptor type substrate 1 (Homo sapiens) + Leukocyte surface antigen CD47 (Homo sapiens) (Q08722 whole entry, looked up): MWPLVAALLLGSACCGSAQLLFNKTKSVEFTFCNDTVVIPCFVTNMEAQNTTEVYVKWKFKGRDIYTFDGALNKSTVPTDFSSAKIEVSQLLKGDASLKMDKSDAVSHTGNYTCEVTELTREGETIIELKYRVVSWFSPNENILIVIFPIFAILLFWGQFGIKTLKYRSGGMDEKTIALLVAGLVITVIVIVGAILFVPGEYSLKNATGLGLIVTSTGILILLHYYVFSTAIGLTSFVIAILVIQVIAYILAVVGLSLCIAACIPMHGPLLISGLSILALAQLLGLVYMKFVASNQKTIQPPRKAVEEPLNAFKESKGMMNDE
Sequence of Parathyroid hormone/parathyroid hormone-related peptide receptor (Homo sapiens) (Q03431 whole entry, looked up): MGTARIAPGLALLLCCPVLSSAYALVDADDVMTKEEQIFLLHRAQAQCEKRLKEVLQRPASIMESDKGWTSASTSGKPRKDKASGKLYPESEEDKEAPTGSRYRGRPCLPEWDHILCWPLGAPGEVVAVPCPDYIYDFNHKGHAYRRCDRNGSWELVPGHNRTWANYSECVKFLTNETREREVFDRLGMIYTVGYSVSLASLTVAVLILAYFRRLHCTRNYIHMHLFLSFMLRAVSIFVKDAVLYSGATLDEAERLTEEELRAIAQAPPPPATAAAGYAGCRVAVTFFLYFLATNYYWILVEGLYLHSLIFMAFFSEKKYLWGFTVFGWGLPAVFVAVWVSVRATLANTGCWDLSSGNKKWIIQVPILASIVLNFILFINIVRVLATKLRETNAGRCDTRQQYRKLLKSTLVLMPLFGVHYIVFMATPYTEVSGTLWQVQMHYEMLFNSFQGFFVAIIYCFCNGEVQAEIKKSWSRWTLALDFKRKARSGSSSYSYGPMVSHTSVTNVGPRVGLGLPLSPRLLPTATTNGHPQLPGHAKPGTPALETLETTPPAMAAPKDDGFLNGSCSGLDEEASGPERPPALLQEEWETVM

As for `Cc1ccc(C(C)C)cc2c(C)ccc1-2`, the Potency entry in assay [1], in [2], in [3], in assay [4], in assay [5] and in assay [6] was “inactive” each time. The Potency result in [7], in assay [8], in assay [9], in [10], in assay [11] and in [12] was “inactive” throughout.

In the case of `COc1ccc2[nH]c(S(=O)Cc3ncc(C)c(OC)c3C)nc2n1` (centres undefined), the Potency result in [1], in assay [2], in assay [13], in [3], in [4] and in assay [5] was “inactive” throughout. Besides, the Potency entry in assay [6], in assay [7], in assay [8], in assay [9], in [10] and in assay [11] was “inactive” throughout. Also, the Potency entry in assay [12] is “inactive”.

As for `CC(O)CN(CCN(CC(C)O)CC(C)O)CC(C)O` (centres undefined), the Potency result in [1], in [2], in [13], in assay [3], in assay [4] and in assay [7] was “inactive” each time. The Potency entry in assay [8], in assay [9], in [10], in assay [11] and in assay [12] was “inactive” each time.

As for `CC1(C)CO[C@@H](CC(=O)O)CN1`, the Potency entry in assay [1], in assay [2], in assay [13], in [3], in assay [4] and in assay [5] was “inactive” in each case. In addition, the Potency entry in [6], in assay [7], in assay [8], in assay [9], in [10] and in assay [11] was “inactive” throughout. Further, the Potency result in [12] is “inactive”.

Consider `O=S(=O)(O)NC1CCCCC1`, for which the Potency entry in assay [1], in assay [2], in [3], in assay [4], in [6] and in [7] was “inactive” each time. Also, the Potency result in assay [8], in [9], in assay [11] and in [12] was “inactive” in each case.

Consider `CN1CCCCC1CCN1c2ccccc2Sc2ccc(S(C)=O)cc21` (centres undefined), for which the Potency result in assay [1], in [2], in assay [3], in assay [4], in [5] and in assay [6] was “inactive” each time. The Potency result in assay [7], in assay [8], in assay [9], in [11] and in assay [12] was “inactive” in each case.

As to `CC1CC(OC(=O)C(O)c2ccccc2)CC(C)(C)N1C` (centres undefined), the Potency entry in [1], in assay [2], in [13], in [3], in [4] and in [5] was “inactive” in each case. Further, the Potency entry in assay [6], in assay [7], in assay [8], in assay [9], in [10] and in assay [11] was “inactive” in each case. The Potency result in assay [12] was “inactive”.

Turning to `CC1(C)Oc2ccc(C#N)cc2[C@@H](N2CCCC2=O)[C@@H]1O`, the Potency entry in assay [1], in [2], in assay [13], in assay [3], in assay [4] and in [5] was “inactive” throughout. The Potency entry in assay [6], in assay [7], in assay [8], in assay [11] and in assay [12] was “inactive” throughout.

As to `CCC(=O)c1ccc(O)cc1`, the Potency entry in assay [1], in assay [2], in assay [13], in assay [3], in assay [4] and in [5] was “inactive” each time. For the same molecule, the Potency result in assay [7], in assay [8], in assay [9], in assay [10], in assay [11] and in [12] was “inactive” in each case.

`Cn1c(=O)c2c(ncn2CC2OCCO2)n(C)c1=O`: the Potency result in assay [1], in assay [2], in assay [13], in assay [3], in assay [4] and in assay [7] was “inactive” in each case. Moreover, the Potency result in assay [8], in assay [9], in [11] and in [12] was “inactive” throughout.

Consider `CSc1ccc2c(c1)C(N1CCN(C)CC1)Cc1ccccc1S2` (centres undefined), for which the Potency result in [1], in [15], in assay [13], in assay [7], in assay [8] and in assay [11] was “inactive” each time. Besides, in [14], the outcome was inactive. The Potency in assay [10] was 27.3 µM (active).

These data come from PubChem BioAssay (NCATS).
